In all, about 5,500 compounds went through this assay and about 2,000 (36%) were called active. Another 18% or so got no clear call; they are omitted. Cut-off read from the data, not from the text of the source: active = normalized growth mostly below about 0.91 (no sharp cut-off); inconclusive = no clear call, values can overlap the other calls; inactive = mostly above about 0.92. The list shows a part of the results.
Test: chemical genetic growth profiling, strain panel (AID 1159580);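 note: tested at 20 µM; growth read once vehicle control cultures reached saturation at 30 °C; 1 = growth at the plate median or of vehicle wells; lower values mean less growth of the strain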
Conditions: S. cerevisiae deletion strains, growth OD

Measured: normalized growth

CC(=O)c1ccc2c(c1)N(CCCN(C)C)c1ccccc1S2
inactive: locus YAL021C, strain ccr4, hits give low values 0.962 | locus YAL026C, strain drs2, hits give low values 0.981 | locus YAL030W, strain snc1, hits give low values 1 | locus YBL061C, strain skt5, hits give low values 0.992 | locus YBR009C, strain hhf1, hits give low values 1 | locus YBR023C, strain chs3, hits give low values 1.01 | locus YBR171W, strain sec66, hits give low values 0.988 | locus YBR231C, strain swc5, hits give low values 0.994 | locus YBR279W, strain paf1, hits give low values 0.988 | locus YCL011C, strain gbp2, hits give low values 0.976 | locus YCL016C, strain dcc1, hits give low values 0.995 | locus YCL061C, strain MRC1, hits give low values 0.983 | locus YCL069W, strain vba3, hits give low values 0.988 | locus YCR088W, strain abp1, hits give low values 0.978 | locus YDL005C, strain med2, hits give low values 0.989 | locus YDL040C, strain nat1, hits give low values 0.99 | locus YDR001C, strain nth1, hits give low values 0.983 | locus YDR069C, strain doa4, hits give low values 0.99 | locus YDR137W, strain rgp1, hits give low values 1.09 | locus YDR159W, strain sac3, hits give low values 1.01 | locus YDR195W, strain ref2 1 | locus YDR297W, strain sur2, hits give low values 0.984 | locus YDR334W, strain swr1, hits give low values 0.959 | locus YDR335W, strain msn5, hits give low values 0.968 | locus YDR392W, strain spt3, hits give low values 0.994 | locus YEL003W, strain gim4, hits give low values 0.986 | locus YEL037C, strain rad23, hits give low values 0.939 | locus YEL061C, strain CIN8 (second series), hits give low values 0.984 | locus YER015W, strain faa2, hits give low values 0.98 | locus YER016W, strain bim1, hits give low values 0.989 | locus YER111C, strain swi4, hits give low values 0.994 | locus YER155C, strain BEM2 (second series), hits give low values 0.995 | locus YFR010W, strain ubp6, hits give low values 0.974 | locus YGL167C, strain pmr1, hits give low values 0.987 | locus YGL173C, strain kem1, hits give low values 0.973 | locus YGL227W, strain vid30, hits give low values 0.991 | locus YGL240W, strain doc1, hits give low values 1 | locus YGL253W, strain hxk2, hits give low values 0.993 | locus YHR013C, strain ard1, hits give low values 0.947 | locus YHR027C, strain rpn1, hits give low values 0.986 | locus YHR030C, strain SLT2, hits give low values 0.966 | locus YHR079C, strain IRE1, hits give low values 0.963 | locus YHR142W, strain chs7, hits give low values 0.943 | locus YJL092W, strain hpr5, hits give low values 0.934 | locus YJL095W, strain BCK1 (second series), hits give low values 1 | locus YJL095W, strain BCK1, hits give low values 1 | locus YJL115W, strain asf1, hits give low values 0.974 | locus YJL129C, strain trk1, hits give low values 0.981 | locus YJL154C, strain vps35, hits give low values 0.987 | locus YJL164C, strain tpk1, hits give low values 0.99 | locus YJL166W, strain qcr8, hits give low values 0.997 | locus YJL187C, strain SWE1, hits give low values 0.998 | locus YJR066W, strain TOR1, hits give low values 0.923 | locus YKL160W, strain elf1, hits give low values 0.976 | locus YKR026C, strain gcn3, hits give low values 0.979 | locus YKR091W, strain srl3, hits give low values 0.992 | locus YLL001W, strain dnm1, hits give low values 0.973 | locus YLL026W, hits give low values 0.996 | locus YLL041C, strain sdh2, hits give low values 0.98 | locus YLR027C, strain aat2, hits give low values 0.995 | locus YLR113W, strain HOG1, hits give low values 0.995 | locus YLR221C, strain rsa3, hits give low values 0.979 | locus YLR258W, strain gsy2, hits give low values 0.995 | locus YLR262C, strain YPT6 (second series), hits give low values 1.06 | locus YLR320W, strain mms22, hits give low values 1.01 | locus YLR342W, strain FKS1, hits give low values 0.99 | locus YLR357W, strain rsc2, hits give low values 1.01 | locus YLR370C, strain arc18, hits give low values 0.984 | locus YLR384C, strain iki3, hits give low values 0.987 | locus YML120C, strain ndi1, hits give low values 0.969 | locus YMR058W, strain fet3, hits give low values 0.967 | locus YMR125W, strain sto1, hits give low values 1.02 | locus YMR129W, hits give low values 0.991 | locus YMR205C, strain PFK2, hits give low values 1.02 | locus YMR231W, strain pep5, hits give low values 0.996 | locus YNL071W, strain lat1, hits give low values 0.995 | locus YNL183C, strain NPR1, hits give low values 0.947 | locus YNL209W, strain ssb2, hits give low values 0.99 | locus YNL248C, strain rpa49, hits give low values 0.956 | locus YNL322C, strain KRE1 (second series), hits give low values 0.987 | locus YNR049C, strain mso1, hits give low values 0.989 | locus YOR001W, strain rrp6, hits give low values 0.975 | locus YOR070C, strain gyp1, hits give low values 0.992 | locus YOR080W, strain dia2, hits give low values 0.983 | locus YOR083W, strain WHI5, hits give low values 0.971 | locus YOR106W, strain vam3, hits give low values 0.972 | locus YOR231W, strain MKK1, hits give low values 0.972 | locus YOR265W, strain rbl2, hits give low values 0.995 | locus YOR270C, strain vph1, hits give low values 0.958 | locus YOR290C, strain snf2, hits give low values 1.02 | locus YPL051W, strain arl3, hits give low values 0.994 | locus YPL078C, strain atp4, hits give low values 1 | locus YPL106C, strain sse1, hits give low values 0.973 | locus YPL240C, strain hsp82, hits give low values 0.997 | locus YPL256C, strain CLN2, hits give low values 0.954

Reference: PubChem BioAssay AID1159580 (chemical genetic matrix, 2015)
